Results: PubChem BioAssay AID1745845 (National Center for Advancing Translational Sciences (NCATS), 2022)
The campaign covered roughly 360,000 compounds. About 2,600 (0.72%) were called active. Roughly 5% stayed inconclusive and do not appear here. The call rests on the fitted dose curve; in most records, active means well fitted inhibition curve with a large enough effect; inconclusive means small, poorly fitted or top-dose-only effect; inactive means no such curve, though single readings can be large or run the other way. Shown is part of a subset that was picked to be rich in actives.

Assay: Primary qHTS for Inhibitors of ATXN expression; further: nearly all actives have a fitted effect of over 55% in size
Conditions: HEK-293 ATXN2-luciferase reporter, luminescence, 24 h; series mostly up to 57 µM; activity change, negative = inhibition: at the top concentration
Text: University of Utah School of Medicine, Salt Lake City, Utah
Spinocerebellar ataxia type 2 (SCA2) is a multisystem neurodegenerative disease caused by a dominantly acting mutation leading to expansion of a polyQ domain in the ataxin-2 protein (ATXN2). SCA2 patients develop progressive ataxia and later lose function in other neuronal systems. Prominent parkinsonian signs develop in some patients. Like many neurodegenerative disorders, no symptomatic or disease-modifying treatments are known.
The primary objective of the proposed research is to identify compounds inhibiting ATXN2 expression and to test them for efficacy in SCA2 mouse models. We have developed a cell-based assay paired with an in vivo mouse model using identical luciferase expression constructs. This approach takes advantage of an ATXN2-luciferase transgene, with the luciferase gene flanked by the upstream and downstream portions of the ATXN2 gene. Here we describe a 5-7 dose quantitative high thoroughput screen (qHTS) for compounds lowering ATXN2 expression. We screened the NIH Molecular Libraries Small Molecule Repository (MLSMR) and NCGC's mechanistically annotated (MIPE) and drug repurposing (NPC) collections of compounds for lowering expression of an ATXN2-luciferase reporter in HEK-293 cells. The assay is a multiplexed cell viability assay to ensure target reduction in the absence of cytotoxicity. Secondary qHTS assays included a CMV-luciferase reporter expressed in HEK-293 cells as well as a biochemical assay using recombinant luciferase to detect inhibitors of the reporter enzyme. Compounds that inhibit ATXN2 expression but is not cytotoxic were selected for confirmatory and secondary screens.
PROTOCOL TABLE (as described by Inglese J, Shamu CE and Guy RK. 2007)
SEQUENCE No. (e.g., 1, 2, 3, etc.); […] (e.g., Cells, Incubation, Reagent, etc.); VALUE; DESCRIPTION.
1; Cells; 4 uL; white, solid bottom, 1536-well Greiner assay plate.
2; Incubation; 2 hr; 37 degree C in 5% humidified CO2.
3; Compounds; 23 nL; Kalypsis pintool (Wako USA) equipped with a 1536-well pin head.
4; Incubation; 24 hr; 37 degree C in 5% humidified CO2.
5; Reagent; 1 uL; Gly-Phe-7-Amino-4-trifluoromethylcoumarin.
6; Incubation; 30 min; 37 degree C in 5% humidified CO2.
7; Detection; Fluorescence; ViewLux plate reader (PerkinElmer).
8; Reagent; 3 uL; SteadyGlo luciferase solution (Promega).
9; Incubation; 5 min; room temperature.
10; Detection; Luminescence; ViewLux plate reader (PerkinElmer).
NOTES (numbers refer to Sequence numbers above)
1. S2 cells expressing ATXN2-luciferase reporter were suspended in phenol-red free DMEM and dispensed in assay plates using a Multidrop Combi dispenser (Thermo Fisher Scientific).
2. Assay plates were incubated. Evaporation was prevented by covering assay plates with metal lids containing holes to allow gas diffusion.
3. Compounds were added in a dose response manner with the final concentrations of 57, 11.4, 2.28, 0.46, 0.091, 0.018, 0.0037 uM. Vehicle-only plates, with DMSO being pin-transferred to columns 5-48, were inserted uniformly at the beginning and the end of each library to monitor and record any shifts in assay performance.
5. 125 uM Gly-Phe-7-Amino-4-trifluoromethylcoumarin (MP Biomedicals) working concentration was used at a final concentration of 25 uM.
7. To assess cell viability; the assay plates were read using the ViewLux high-throughput CCD imager (PerkinElmer), wherein single end-point fluorescence measurement was acquired (excitation 405/10; emission 540/25 nm).
8. Detection reagent SteadyGlo Luciferase (Promega) was added to the assay plate.
10. Luminescence is then measured on the ViewLux imager equipped with a clear emission filter using a 2 sec exposure. All screening operations were performed on a fully integrated robotic system (Kalypsys) containing one RX-130 and two RX-90 anthropomorphic robotic arms (Staubli).
[…]
On the % scale 0 is the no-effect control and ±100 the full control effect; potency means the concentration at half of the fitted maximal effect.

Activity change, negative = inhibition, inactive:
Cc1ccc(OCCn2c(CNc3ccccc3C)nc3ccccc32)cc1 -14.1%
Cc1cccc(-n2c(=O)c3c(c4cc(C)ccc4n3C)n(CC(=O)Nc3ccccc3Cl)c2=O)c1 15.8%
Cc1cccc(-c2nc(SCC(=O)Nc3cc(C)on3)c3c(=O)n(C)c(=O)n(C)c3n2)c1 2.26%
O=C(NC1CCCC1)C1c2ccccc2OCC(=O)N1CC(F)(F)F (centres undefined) 1.35%
COc1cc(C(CCN2CCN(c3ccccc3)CC2)c2c(OC)cc(OC)c3ccc(=O)oc23)cc(OC)c1OC (centres undefined) -2.17%
CN(c1ccccc1)S(=O)(=O)c1ccc(Cl)c(C(=O)NCCc2c[nH]c3ccccc23)c1 0.602%
COc1ccc(-c2nc(Cn3c(=O)cc(C)c4c(C)nn(-c5ccccc5)c43)c(C)o2)c(OC)c1 7.3%
COc1ccccc1CNC(=O)c1ccc(NC(=O)N2CC(C)Sc3ccccc32)cc1 (centres undefined) 0.839%
CC(C)c1ccc(S(=O)(=O)Nc2ccc(O)c(Sc3nc4ccccc4s3)c2)cc1 -19.1%
CCCCC[C@H](C)N1C[C@@H](COCc2ccccc2)Oc2cc(N3CCC[C@@H]3CO)ccc2S1(=O)=O -22.8%
CC[C@]12C=CCN3CC[C@@]4(c5cc([C@@]6(C(=O)OC)C[C@H]7C[C@@H](C(C)(F)F)CN(Cc8c6[nH]c6ccccc86)C7)c(OC)cc5N(C)[C@H]4[C@@](O)(C(=O)OC)[C@H]1OC(C)=O)[C@@H]32 -15%
NC(=O)C(=O)N/N=C/c1ccc([N+](=O)[O-])o1 -10.7%
CCOC(=O)[C@]12CCCC=C1N(Cc1cccc3ccccc13)C(=O)[C@H](CC(=O)NCC13CC4CC(CC(C4)C1)C3)C2 -16.8%
O=C(CNC(=O)c1cccnc1)N/N=C/c1cc(Br)c(O)c(Br)c1 5.36%
Cc1ccccc1CSc1nc(-c2ccccc2)nc2c1Cc1c(CO)cnc(C)c1O2 9.66%
CS(=O)(=O)N1CCN(C(=O)c2cc3ccccc3oc2=O)CC1 2.31%
Cc1cc(NC(=O)c2cccc(Cl)c2)ccc1-c1cc2ccccc2oc1=O 8.33%
COC(=O)c1c(NC(=O)CCCOc2ccccc2)sc2c1CCC(C)C2 (centres undefined) 1.43%
CCOC(=O)c1cccc(NC(=O)c2cc(CN3CCCC3)on2)c1 9.88%
CCCN1CCN(CCCNC(=O)Cn2nc(CC)n3c(cc4occc43)c2=O)CC1 32.1%
Cc1cccc(C)c1NC(=O)c1ccc(N)cc1 9.21%
CC(C)(C)OC(=O)N1CCC(c2c(C(=O)N3CCc4ccccc4C3)cnn2-c2ccc(F)cc2)CC1 3.11%
Cc1ccc(S(=O)(=O)c2nnn3c2nc(N2CCN(c4ccccc4F)CC2)c2cc(Cl)ccc23)cc1C 4.45%
CCOc1ccc(OCC)c(NC(=O)c2c(C)nn(-c3ccccc3)c2-n2cccc2)c1 31.2%
COc1ccc(Cl)cc1N(C)C(=O)c1cc2c(=O)oc3ccc(C)cc3c2s1 6.73%
NC(=O)CSc1oc(-c2cccs2)nc1S(=O)(=O)c1ccccc1 4.16%
O=[N+]([O-])c1ccccc1/C=C/CN1CCCC(CO)C1 (centres undefined) -14.6%
CCc1nc2c(OCc3ccc(C(=O)OC)cc3)cccn2c1N(C)C(=O)C(C)C -11.4%
CSc1ncnc2c1ncn2CCCNCc1ccco1 -8.18%
CCCCN1CCC(CNC(=O)c2c3n(c4ccccc24)CCCO3)CC1 53%
Cc1ccc(C)c(N2CCN(C(=O)C3CCC(CNS(=O)(=O)c4cccs4)CC3)CC2)c1 (centres undefined) -3.18%
COc1ccc(Cc2nnc(SC)[nH]c2=O)cc1 -0.583%
CCC(CC)C(=O)N1CCc2cc(OC)c(OC)cc2C1COc1ccc(F)cc1 (centres undefined) -18.3%
COc1cccc(CNC(=O)C2CCC(CNS(=O)(=O)c3cccs3)CC2)c1 (centres undefined) -0.375%
COc1ccc(NC(=O)C2CCCN(S(=O)(=O)c3c(C)[nH]c(=O)[nH]c3=O)C2)c(OC)c1 (centres undefined) -1.52%
O=C(COc1ccc(Cl)cc1Cl)N/N=C/c1ccccn1 -9.91%
Cc1ccc2nc(CNC(=O)c3ccccc3)[nH]c2c1 71.8%
CN1CCN(CCCNC(=O)c2cc3c(=O)oc4ccccc4c3s2)CC1 1.64%
CC1=NNC(=O)C1CCC(=O)N/N=C(\C)c1ccc(Cl)cc1 (centres undefined) 1.5%

Potency, active:
C=CCn1c(C)cc(C2=NNC(=NCC)SC2)c1C 0.447 µM
CN1CC[C@H](c2c(O)cc(O)c3c(=O)cc(-c4ccccc4Cl)oc23)[C@H](O)C1 31.6 µM
CCOC(=O)c1cnc(-n2nc(C)cc2C)nc1NNc1cc(C)nc(-c2ccccc2)n1 7.08 µM
COc1ccccc1OCCNCC(O)COc1cccc2[nH]c3ccccc3c12 (centres undefined) 28.2 µM
Cc1ccc(C(=O)Nc2cccc(C(F)(F)F)c2)cc1Nc1nc(-c2cccnc2)nc2c1cnn2C 24.3 µM
CCCC(C(=O)OCCN(CC)CC)(c1ccccc1)c1ccccc1 31.6 µM
O=C1NCCc2[nH]c(-c3ccncc3)cc21 6.11 µM
COc1cc(C(=O)OC(C)C(=O)NCC2CCCCC2)cc(NC(=O)c2ccco2)c1OC (centres undefined) 25.1 µM
COc1ccc(/C=C2/SC(=O)N(CCCCCC(=O)Nc3ccccc3C(=O)O)C2=S)cc1 10 µM
O=[N+]([O-])c1c(NCCO)cc(Sc2nc3ccccc3s2)c2nonc12 14.1 µM
